Assay outcomes: PubChem, Broad Institute
A selection: hits, their analogues and other compounds. The true share with any hit is near 7.9%.
MITF inh: inhibitors of MITF, primary screen, MITF inhibitor project, cell-based, luminescence | TRPM1 promoter luciferase, 24 h | inhibition, % (no concentration beside the values) | 0.28% of 37,000 active | AID 2240, 2010; in the data active means inhibition above about 85%; inconclusive means no clear call, values can overlap the other calls; inactive means below about 68%;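 further: human melanocyte line stably carrying TRPM1 promoter luciferase reporter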
NOMO-1 viab: NOMO-1 AML cell viability reduction, primary screen, STK33 inhibitor project, CellTiter-Glo luminescence | NOMO-1 AML viability, 72 h | inhibition, % (concentration not given with the values) | 7.5% of 37,000 active | AID 2330, 2010; in the data active means inhibition above about 80%; inconclusive means no clear call, values can overlap the other calls
Hedgehog inh: Hedgehog pathway signaling inhibitors, primary screen, luminescence, Shh-LIGHT2 cells, Gli-luciferase | Shh-LIGHT2 Gli-luciferase reporter, 30 h | inhibition, % (test concentration not listed) | 2.1% of 22,000 active;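 active means mean inhibition across valid replicates above about 65%, limit read from the data; inconclusive means mean under the limit, yet half or more replicates past it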;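 further: pathway switched on by Shh-conditioned medium diluted 1 in 25 in low serum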
An asterisk follows results filed as active.

Results for C[C@H](CO)N1C[C@H](C)[C@@H](CN(C)C(=O)Nc2cccc3ccccc23)Oc2c(NC(=O)Nc3ccc(C(F)(F)F)cc3)cccc2C1=O ?
MITF inh: 12.9; NOMO-1 viab: 117.3*; Hedgehog inh: -26.0

How did Cc1ccc2nc(CCCC(=O)O)[nH]c2c1 do in these assays?
MITF inh: -1.0; NOMO-1 viab: 38.5; Hedgehog inh: -36.4

What do the screens show for `Cn1c(SCc2nc(-c3ccc(Cl)cc3)no2)nnc1-c1ccccc1`?
MITF inh: 4.7; NOMO-1 viab: -20.2

Results for Cc1cc(Br)ccc1NCc1ccc2c(c1)OCO2 ?
MITF inh: -68.0; NOMO-1 viab: 42.5; Hedgehog inh: -35.2

Results for Nc1ncnc2c1ncn2C1CCC(CO)O1 (stereo not given) ?
MITF inh: 0.9; NOMO-1 viab: -11.9; Hedgehog inh: -61.7

What do the screens show for `O=C1NCc2c1c1c3ccccc3[nH]c1c1[nH]c3ccccc3c21`?
MITF inh: 29.7; NOMO-1 viab: 97.1*; Hedgehog inh: 21.4

Results for Cc1ccc(S(=O)(=O)N(C)C[C@@H]2Oc3c(NS(=O)(=O)c4c(C)noc4C)cccc3C(=O)N([C@H](C)CO)C[C@@H]2C)cc1 ?
MITF inh: -5.9; NOMO-1 viab: 12.9; Hedgehog inh: 41.8

How did CCOC(=O)c1cnc(SCC(=O)Nc2ccc(Cl)cc2Cl)nc1N do in these assays?
MITF inh: 17.4; NOMO-1 viab: 70.9

Results for CC(C)NC(=O)N(C)C[C@@H]1Oc2ccc(NC(=O)Cn3cnnn3)cc2C(=O)N([C@@H](C)CO)C[C@@H]1C ?
MITF inh: -5.7; NOMO-1 viab: -13.3; Hedgehog inh: 2.8

What do the screens show for `C[C@@H]1CN([C@H](C)CO)C(=O)Cc2cc(NC(=O)NC3CCCCC3)ccc2O[C@@H]1CN(C)Cc1ccc(Cl)c(Cl)c1`?
MITF inh: 26.8; NOMO-1 viab: 113.7*; Hedgehog inh: 12.6

Results for CC1=C(C(=O)OCCc2ccccc2)C(c2ccc(N(C)C)cc2)NC(=S)N1 (stereo not given) ?
MITF inh: -11.0; NOMO-1 viab: 11.2

How did CCCSc1ccc2nc(NC(=O)OC)[nH]c2c1 do in these assays?
MITF inh: 5.9; NOMO-1 viab: 117.7*; Hedgehog inh: 48.5

What do the screens show for `O=C(O)CC(C(=O)Nc1ccc(Cl)cc1)N1CCCC1` (stereo not given)?
MITF inh: 2.3; NOMO-1 viab: 5.6

Results for C[C@H]1CN([C@@H](C)CO)C(=O)Cc2cc(NC(=O)Nc3ccccc3)ccc2O[C@@H]1CN(C)CC1CC1 ?
MITF inh: -8.6; NOMO-1 viab: -1.3

Results for CC1(C(=O)NCCCn2ccnc2)CC1(Cl)Cl (stereo not given) ?
MITF inh: -1.7; NOMO-1 viab: -9.6

Results for CC1(C)CC(NC(=O)CC(c2ccc(F)cc2)c2ccco2)CCO1 (stereo not given) ?
MITF inh: -17.7; NOMO-1 viab: -6.4

What do the screens show for `C[C@@H]1CCCCO[C@@H](CN(C)Cc2ccc(C(F)(F)F)cc2)[C@@H](C)CN([C@H](C)CO)C(=O)c2cc(NC(=O)Cc3ccccc3)ccc2O1`?
MITF inh: 41.5; NOMO-1 viab: 106.4*; Hedgehog inh: 18.4

Results for COc1ccc(S(=O)(=O)Nc2ccc3c(c2)C(=O)N([C@H](C)CO)C[C@H](C)[C@@H](CN(C)Cc2ccc(C(=O)Nc4ccccc4N)cc2)O3)cc1 ?
MITF inh: 7.4; NOMO-1 viab: 17.0

How did Cc1ccc(C)c(C(Nc2ccccn2)c2ccc3ccc(C)nc3c2O)c1 (stereo not given) do in these assays?
MITF inh: 44.4; NOMO-1 viab: 106.9*

How did C=CCC1OC(=O)CCNC(=O)C(C)N(C)C(=O)C(C(C)C)N(C)C(=O)C(C(C)CC)NC(=O)C2CCCN2C1=O (stereo not given) do in these assays?
MITF inh: -66.3; NOMO-1 viab: 112.0*; Hedgehog inh: 38.3

What do the screens show for `CS(=O)(=O)N(CC(=O)Nc1ccc2ccccc2c1)c1ccc(F)cc1`?
MITF inh: -7.2; NOMO-1 viab: 41.4

What do the screens show for `C[C@@H]1CN([C@H](C)CO)C(=O)Cc2cc(NS(=O)(=O)c3ccccc3)ccc2O[C@@H]1CN(C)Cc1ccc(C(=O)Nc2ccccc2N)cc1`?
MITF inh: 3.2; NOMO-1 viab: 116.2*

Results for C[C@H](CO)N1C[C@H](C)[C@@H](CN(C)CC2CCCCC2)Oc2c(NC(=O)Nc3ccccc3)cccc2C1=O ?
MITF inh: 22.0; NOMO-1 viab: inconclusive; Hedgehog inh: -9.7
